Assay results from PMC7819943, “Rice protein-binding microarrays: a tool to detect cis-acting elements near promoter regions in rice”.
The full ranking holds about 68,000 sequences; the median of “fluorescence intensity (a.u.)” is about 9,100, and the highest 2% start at about 16,000. The list comes from a sample in which the highest values are over-represented; it also holds similar and randomly drawn sequences.

These sequences were tested against OsWRKY34 (Oryza sativa, UniProt Q0JBA9 1-250) (assay: protein-binding microarray (RPBM); PBS, 2% BSA, 51.3 ng/ul salmon testes DNA, 50 uM zinc acetate, 200 nM TF, 25 C, 1 h; high values mean tight binding). Conditions: protein: recombinant; tags: N-terminal polyhistidine and DsRed monomer fusion (pET32a); label: CyDye5-dUTP incorporated in the synthesized complementary strand; 3' TTTTT single-stranded linker to array surface; dsDNA, one strand shown.
Sequence of OsWRKY34 (Q0JBA9 entry or part of it): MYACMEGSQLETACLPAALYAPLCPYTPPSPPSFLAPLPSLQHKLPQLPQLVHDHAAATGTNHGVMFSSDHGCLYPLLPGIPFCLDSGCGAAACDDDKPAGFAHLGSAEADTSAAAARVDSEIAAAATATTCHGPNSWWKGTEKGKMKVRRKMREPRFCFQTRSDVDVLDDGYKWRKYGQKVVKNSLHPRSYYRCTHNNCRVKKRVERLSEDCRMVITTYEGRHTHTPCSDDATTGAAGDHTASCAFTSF
How it was run: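 Transcription factors, each fused N-terminally to a polyhistidine tag and DsRed, were expressed in E. coli BL21-CodonPlus and purified on Ni–NTA. A custom Agilent array was made double-stranded by primer extension with Cy5-dUTP and blocked with 2% BSA. It was incubated with 200 nM protein in PBS, 2% BSA, salmon testes DNA and 50 µM zinc acetate at 25 °C for 1 h, then washed. The binding signal is per-feature fluorescence intensity (arbitrary units) read on an Axon 4000B scanner.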
For “CTGGCTCGCTCTCTCTCTCTCTCTCGTGGTGTGGTGTGGACGGAGTCACCTAGTGCAG”, the binding signal was 9310 fluorescence intensity (a.u.). In the case of “CGCACGGTTGTTCTCGCCATGATCCTCCTTGCCGCTGTCACGGAGTCACCTAGTGCAG”, the binding signal is reported as 8780 fluorescence intensity (a.u.). In the case of “AGAGTTTGGCATACTCCTACGTATCATTGTCGACCTTTAGCGGAGTCACCTAGTGCAG”, the binding signal is reported as 8340 fluorescence intensity (a.u.). For “TGGGTTGTGGCAGTGTCTTATAAGGCTATATTAAGTCTATCGGAGTCACCTAGTGCAG”, the binding signal was 8060 fluorescence intensity (a.u.). For “GTCCTTTCAGTGTTGCGCTTTTGCTTATTGTAGTTATTGGCGGAGTCACCTAGTGCAG”, the binding signal was 16300 fluorescence intensity (a.u.). For “TCATTTGTCATCCATAAGTTTATATTTTGTACTTTTAGTTCGGAGTCACCTAGTGCAG”, the binding signal was 8550 fluorescence intensity (a.u.). For “TTACTATACTATTAATATCTGATCACACCTGTCATACACACGGAGTCACCTAGTGCAG”, the binding signal was 9710 fluorescence intensity (a.u.). With “GCTTCCTTGTCCGATTTGGTGGTTGATTCGTGTTTTTGCTCGGAGTCACCTAGTGCAG” the binding signal was 9300 fluorescence intensity (a.u.). In the case of “ATATATCCATGCGAACTTCGCTCCAATAGTGAATTTTATCCGGAGTCACCTAGTGCAG”, the binding signal is reported as 8900 fluorescence intensity (a.u.). With “CTCTCCATCCGCTCGCGGCTCGCGCTCGCCCATCCAATCCCGGAGTCACCTAGTGCAG” the binding signal was 10600 fluorescence intensity (a.u.). With “AGTACACACCATTTGACATCCTGATTATGTATAGTAATTTCGGAGTCACCTAGTGCAG” the binding signal was 8350 fluorescence intensity (a.u.). In the case of “GGCGGGCGCGGTGGAGGCGGGGAGGAAGGGGAGCGGAGGTCGGAGTCACCTAGTGCAG”, the binding signal is reported as 9390 fluorescence intensity (a.u.). “TGGGCTTGGTGGAGGTGGCGGGTTTGGAGGCGGAGGTGGCCGGAGTCACCTAGTGCAG” was tested, and the binding signal was 14400 fluorescence intensity (a.u.). In the case of “TTTGGTCAAAGTCAAACTGCTTCTAGTTTGACTAAATTTACGGAGTCACCTAGTGCAG”, the binding signal is reported as 17800 fluorescence intensity (a.u.). For “AATGTTTGACACCGTTGACTTTTTAACACATGTTTGACCGCGGAGTCACCTAGTGCAG”, the binding signal was 39300 fluorescence intensity (a.u.). In the case of “AAGTTTTCGCGTCCAACTTTCATCGTTCGTCTTATTTGAACGGAGTCACCTAGTGCAG”, the binding signal is reported as 10600 fluorescence intensity (a.u.). With “ATAAACATAAACTTCCAACATTTCCGTCACATCATTCTAACGGAGTCACCTAGTGCAG” the binding signal was 8970 fluorescence intensity (a.u.). “CAATTATTACAGGCGGCCAGCGCCTCATGGCTTTTACCTTCGGAGTCACCTAGTGCAG” was tested, and the binding signal was 8660 fluorescence intensity (a.u.). In the case of “TCCCCTTCGCCCTTCGTCGTCGTCGTCGTCGTCGTTCGTCCGGAGTCACCTAGTGCAG”, the binding signal is reported as 8050 fluorescence intensity (a.u.). “TTTCTTGGTTCCTGTGTCTAAGCCAGCTGTAAACTTACAACGGAGTCACCTAGTGCAG” was tested, and the binding signal was 8450 fluorescence intensity (a.u.). “TCTCGTGTTCCTCTTCACTACCACTTCTAGAAGCTTCCTCCGGAGTCACCTAGTGCAG” was tested, and the binding signal was 8020 fluorescence intensity (a.u.). For “TATATCTATATGCCATATCATCTGTCTATCCTTTGTAAAGCGGAGTCACCTAGTGCAG”, the binding signal was 8740 fluorescence intensity (a.u.). In the case of “ACCATAAAGCCAAGTTTCATCCATAATCCTTATTTTTCATCGGAGTCACCTAGTGCAG”, the binding signal is reported as 8670 fluorescence intensity (a.u.). “GCCGTTGACTTTTTATCCAACGTTTGATCATTCGTCTTATCGGAGTCACCTAGTGCAG” was tested, and the binding signal was 40800 fluorescence intensity (a.u.). “AGAGGTGGAAGGGGATGGGGAGAAAAAAAAGGAGAGGGGACGGAGTCACCTAGTGCAG” was tested, and the binding signal was 8410 fluorescence intensity (a.u.). With “GGACCGTTCACTAACCCCGTAACCGTGTCGCGCGCGCAACCGGAGTCACCTAGTGCAG” the binding signal was 9590 fluorescence intensity (a.u.). With “CGTGGGCCCCACCCGTGCCAGCTCACCTCATCCCCACCACCGGAGTCACCTAGTGCAG” the binding signal was 8940 fluorescence intensity (a.u.). “TTGACTTTTTAAAATATGTTTGACCGTTCGTCTTATTCAACGGAGTCACCTAGTGCAG” was tested, and the binding signal was 8040 fluorescence intensity (a.u.). For “GAAGCCCACCCAATTCGATTTTTTGGGCCGCCCCACCTTTCGGAGTCACCTAGTGCAG”, the binding signal was 8790 fluorescence intensity (a.u.). “ATTCTCAAATACCACTCGGGCCCACATGTCAGCCTTACTCCGGAGTCACCTAGTGCAG” was tested, and the binding signal was 8200 fluorescence intensity (a.u.). In the case of “ATTTTGTTTCTCCTTGGTTGGTTTTGCTTCACCTAGATCACGGAGTCACCTAGTGCAG”, the binding signal is reported as 11200 fluorescence intensity (a.u.). “GGGAGTGTGGAGGTGTTGTGCTGCGGCGTGGGTGTGTTGGCGGAGTCACCTAGTGCAG” was tested, and the binding signal was 8640 fluorescence intensity (a.u.). “TGCCAAAGCTCTATCCATTTTGCCTCTACTCAATCGTCCACGGAGTCACCTAGTGCAG” was tested, and the binding signal was 10200 fluorescence intensity (a.u.). With “TCATTTGATTTATTGTTAAATATATTTTTATGTATACATACGGAGTCACCTAGTGCAG” the binding signal was 8550 fluorescence intensity (a.u.). With “ATATATATATATATATATATATATATATATACACACACACCGGAGTCACCTAGTGCAG” the binding signal was 22200 fluorescence intensity (a.u.). In the case of “GTTCTTCGTTAATACGGTGCTTTCATTATTTTGTTTTCCCCGGAGTCACCTAGTGCAG”, the binding signal is reported as 16600 fluorescence intensity (a.u.). “TGAAGGGCGGGAGGGGCGTTGCGCGGGAGTGGCCGCGCGGCGGAGTCACCTAGTGCAG” was tested, and the binding signal was 8670 fluorescence intensity (a.u.). For “TTCTTTCCGTTGTGCTTGCTGCTTTTCTCTACTACCTTTTCGGAGTCACCTAGTGCAG”, the binding signal was 9900 fluorescence intensity (a.u.). “GACACATCTTAGTTTCATGAATTTGCACAAGAATTGCATGCGGAGTCACCTAGTGCAG” was tested, and the binding signal was 10800 fluorescence intensity (a.u.). “TGGGAAGTACATATGTAATGTTGTTTATTTATTTTTGTTTCGGAGTCACCTAGTGCAG” was tested, and the binding signal was 9860 fluorescence intensity (a.u.). In the case of “TCTTCGGTTTACTTATGTCCTGGCTGGTTGGGAGGGGACACGGAGTCACCTAGTGCAG”, the binding signal is reported as 19100 fluorescence intensity (a.u.). For “TTACACTTTCTCCTCCATCATGCGCTCATGGCCATCCATTCGGAGTCACCTAGTGCAG”, the binding signal was 8320 fluorescence intensity (a.u.). With “CTCTGTCCTATTGGAACATTTCTCTGAAGCAACACCATATCGGAGTCACCTAGTGCAG” the binding signal was 9340 fluorescence intensity (a.u.). For “GAAAAATTGTCCCTTTTTATTTGGGAGGGGAGGGAGGAGGCGGAGTCACCTAGTGCAG”, the binding signal was 17100 fluorescence intensity (a.u.).
